In PubChem BioAssay (Tox21):
Inconclusive results are not listed. Calls of active or inactive are those of the source. Unless noted, the call rests on the fitted dose curve; in most records, active means well fitted curve in the direction sought with a large enough effect in the repeat runs; inconclusive means weak or mixed curves; inactive means no such curve, though single readings can be large; an effect the other way counts as inactive or inconclusive.

Key:
[1] = qHTS assay to identify small molecule agonists of the peroxisome proliferator-activated receptor delta (PPARd) signaling pathway - cell viability counter screen (AID 743211); further: nearly all actives have a fitted effect of over 55% in size
How it was run: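 PPARd-bla HEK293H cells (UAS-beta-lactamase reporter) were treated with compounds for 17 h at 37 C. Viability was then read in the same wells by CellTiter-Glo luminescence after 30 min at room temperature.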

[2] = biological target: Peroxisome proliferator-activated receptor delta (Homo sapiens) (UniProt Q03181); test: qHTS assay to identify small molecule agonists of the peroxisome proliferator-activated receptor delta (PPARd) signaling pathway (AID 743212; calls by dose curve)
Sequence of Peroxisome proliferator-activated receptor delta (Homo sapiens) (Q03181 whole entry, looked up): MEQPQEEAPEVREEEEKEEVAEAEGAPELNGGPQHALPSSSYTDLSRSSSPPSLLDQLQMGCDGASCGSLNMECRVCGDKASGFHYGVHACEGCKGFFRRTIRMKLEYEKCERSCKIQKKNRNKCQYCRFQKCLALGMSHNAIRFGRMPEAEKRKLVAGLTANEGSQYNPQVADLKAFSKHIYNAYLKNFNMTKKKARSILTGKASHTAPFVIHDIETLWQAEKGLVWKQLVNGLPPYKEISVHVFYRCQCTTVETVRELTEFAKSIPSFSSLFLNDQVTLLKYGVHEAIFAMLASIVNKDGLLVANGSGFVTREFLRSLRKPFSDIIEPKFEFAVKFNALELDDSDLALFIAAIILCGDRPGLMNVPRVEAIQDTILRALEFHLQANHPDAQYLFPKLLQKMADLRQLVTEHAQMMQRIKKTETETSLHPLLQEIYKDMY
How it was run: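 Cells expressing a UAS-driven beta-lactamase reporter (PPARd-bla HEK293H) were given test compounds after a 5 h settle and kept at 37 C. Reporter activity was then measured as FRET fluorescence using LiveBLAzer B/G substrate.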

[3] = qHTS assay to identify small molecule antagonists of the peroxisome proliferator-activated receptor delta (PPARd) signaling pathway - cell viability counter screen (AID 743213); further: nearly all actives have a fitted effect of over 50% in size
How it was run: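 HEK293H cells with the PPARd UAS-bla reporter, co-treated 17 h at 37 C with compounds and L165041 (300 nM final), were lysed with CellTiter-Glo. Luminescence indicated viable cell content.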

[4] = biological target: Peroxisome proliferator-activated receptor delta (Homo sapiens) (UniProt Q03181); test: qHTS assay to identify small molecule antagonists of the peroxisome proliferator-activated receptor delta (PPARd) signaling pathway (AID 743215; active means well fitted inhibition curve with a large enough effect in the signal ratio in the repeat runs, not every such curve was filed as active; the % refers to the signal ratio;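 further: cells stimulated with agonist L165041 at 300 nM final during compound exposure; series mostly up to about 62 µM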)
How it was run: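 Fluorescence from cleaved LiveBLAzer B/G FRET substrate (2 h, room temperature) reports PPARd-driven beta-lactamase in HEK293H UAS-bla cells. Cells had been treated 17 h at 37 C with compound plus 300 nM final L165041.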

[5] = qHTS assay to identify small molecule agonists of the farnesoid-X-receptor (FXR) signaling pathway - cell viability counter screen (AID 743218); further: nearly all actives have a fitted effect of over 45% in size
How it was run: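 Readout: CellTiter-Glo luminescence, 30 min RT, multiplexed after the FXR-bla FRET reading. HEK 293T FXR-UAS-bla cells received compound 5 h post-plating and were incubated 16 h at 37 C.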

[6] = qHTS assay to identify small molecule antagonists of the farnesoid-X-receptor (FXR) signaling pathway - cell viability counter screen (AID 743221; active means well fitted cell-killing curve with a large enough effect in the repeat runs, not every such curve was filed as active; further: nearly all actives have a fitted effect of over 50% in size)
How it was run: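 FXR-UAS-bla HEK 293T cells were treated with test compounds plus chenodeoxycholic acid (50 uM final) for 16 h at 37 C. Cell viability in the same wells was then read as CellTiter-Glo luminescence after 30 min at room temperature.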

[7] = biological target: Vitamin D3 receptor (Homo sapiens) (UniProt P11473); test: qHTS assay to identify small molecule agonists of the vitamin D receptor (VDR) signaling pathway (AID 743222; calls by dose curve)
Sequence of Vitamin D3 receptor (Homo sapiens) (P11473 whole entry, looked up): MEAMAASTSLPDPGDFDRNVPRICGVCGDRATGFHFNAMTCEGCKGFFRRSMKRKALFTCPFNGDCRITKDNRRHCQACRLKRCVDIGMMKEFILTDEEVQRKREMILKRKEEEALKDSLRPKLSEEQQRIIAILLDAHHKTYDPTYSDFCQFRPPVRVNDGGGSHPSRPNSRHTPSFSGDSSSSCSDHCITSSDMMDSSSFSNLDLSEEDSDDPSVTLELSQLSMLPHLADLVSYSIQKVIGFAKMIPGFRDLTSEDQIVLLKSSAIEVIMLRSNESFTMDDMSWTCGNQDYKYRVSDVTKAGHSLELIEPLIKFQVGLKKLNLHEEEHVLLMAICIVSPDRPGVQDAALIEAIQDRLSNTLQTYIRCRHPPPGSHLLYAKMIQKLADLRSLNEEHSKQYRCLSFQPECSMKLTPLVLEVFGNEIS
How it was run: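 Following 4 h attachment at 37C, VDR-bla cells (2,000 per well) received DMSO-dissolved compounds or controls. After 16 h incubation, LiveBLAzer B/G FRET substrate was added and fluorescence read 2 h later at room temperature.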

[8] = biological target: Vitamin D3 receptor (Homo sapiens) (UniProt P11473); test: qHTS assay to identify small molecule antagonists of the vitamin D receptor (VDR) signaling pathway (AID 743223; active means well fitted inhibition curve with a large enough effect in the signal ratio in the repeat runs, not every such curve was filed as active; the % refers to the signal ratio)
How it was run: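 VDR-bla cells were plated, incubated 4 h at 37C, then given compound and 1alpha,25-dihydroxyvitamin D3 (3 nM final). After 16 h at 37C, LiveBLAzer B/G FRET substrate was added for 2 h at room temperature and fluorescence read.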

[9] = qHTS assay to identify small molecule agonists of the vitamin D receptor (VDR) signaling pathway - cell viability counter screen (AID 743224); further: series mostly up to about 63 µM; nearly all actives have a fitted effect of over 50% in size
How it was run: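 In parallel with the bla FRET readout, cytotoxicity toward VDR-bla cells after 16 h compound exposure was assessed by CellTiter-Glo, with luminescence recorded after a 30 min room-temperature incubation.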

[10] = qHTS assay to identify small molecule antagonists of the vitamin D receptor (VDR) signaling pathway - cell viability counter screen (AID 743225); further: nearly all actives have a fitted effect of over 50% in size
How it was run: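 VDR-bla HEK 293T cells, 4 h pre-incubation at 37C, then compound plus 1-alpha,25-dihydroxyvitamin D3 (3 nM final) for 16 h. After the beta-lactamase FRET read, CellTiter-Glo was added to the same wells; luminescence after 30 min at room temperature.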

[11] = qHTS assay to identify small molecule agonists of the NFkB signaling pathway (AID 1159509; active means well fitted curve in the direction sought with a large enough effect in the signal ratio in the repeat runs, not every such curve was filed as active; the % refers to the signal ratio; further: series mostly up to about 61 µM)
How it was run: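 Pathway activation was measured in ME-180 cells stably expressing beta-lactamase under NF-kB response element control. Substrate cleavage was read as the 460/530 nm emission shift after 5 hr compound incubation.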

[12] = qHTS assay to identify small molecule agonists of the NFkB signaling pathway - cell viability counter screen (AID 1159515; calls by dose curve; further: series mostly up to about 61 µM; nearly all actives have a fitted effect of over 55% in size)
How it was run: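 Plate 2,000 NFkB-bla ME-180 cells/well; incubate overnight. Add compounds, 5 hr at 37 C. Add FRET substrate, 1.5 hr RT. Add CellTiter-Glo, 30 min RT; read luminescence.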

[13] = qHTS assay to identify small molecule agonists of the endoplasmic reticulum stress response signaling pathway (AID 1159516; active means well fitted activation curve with a large enough effect in the signal ratio in the repeat runs, not every such curve was filed as active; the % refers to the signal ratio)
How it was run: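 Beta-lactamase expression from the ER stress response element in HeLa reporter cells is quantified with the LiveBLAzer B/G FRET substrate, read at 405 nm excitation after 2 hr at room temperature, following 5 hr compound treatment at 37 C.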

[14] = qHTS assay to identify small molecule agonists of the endoplasmic reticulum stress response signaling pathway - cell viability counter screen (AID 1159517; calls by dose curve)
How it was run: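 Cpd-treated ESRE-bla HeLa (5 hr, 37 C) → LiveBLAzer 2 hr RT → CellTiter-Glo 30 min RT → luminescence.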

[15] = qHTS assay to identify small molecule antagonists of the retinoid-related orphan receptor gamma (ROR-gamma) signaling pathway - cell viability counter screen (AID 1159520); further: nearly all actives have a fitted effect of over 50% in size
How it was run: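 Tet-on ROR gamma CHO cells (1,000/well) were plated 4 hr, given compounds in DMSO for 2 hr at 37 C, then induced with 1 uM final doxycycline for 16 hr. Viability was read as ATP by CellTiter-Glo luminescence after 30 min.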

[16] = biological target: Nuclear receptor ROR-gamma (Homo sapiens) (UniProt P51449); test: qHTS assay to identify small molecule antagonists of the retinoid-related orphan receptor gamma (ROR-gamma) signaling pathway (AID 1159521)
How it was run: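 Tet-on RORγ CHO cells carrying a ROR response element–luciferase reporter were pretreated with compounds for 2 h, then induced with 1 uM (final) doxycycline hyclate for 16 h at 37 C. Antagonism was read as decreased ONE-Glo luminescence.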

[17] = qHTS assay to identify small molecule agonists of the AP-1 signaling pathway (AID 1159526; calls by dose curve)
[18] = qHTS assay to identify small molecule agonists of the AP-1 signaling pathway - cell viability counter screen (AID 1159525; calls by dose curve; further: nearly all actives have a fitted effect of over 55% in size)
How it was run: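 Each titration point was normalised to DMSO and tetra n-octyl ammonium bromide controls. The read was Cell Titer Glo luminescence after 30 min at RT, following 5 h compound exposure of ME-180 AP-1-bla cells at 37 °C.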

[19] = biological target: Bile acid receptor (Homo sapiens) (UniProt Q96RI1); test: qHTS assay to identify small molecule agonists of the farnesoid-X-receptor (FXR) signaling pathway (AID 743220; active means well fitted activation curve with a large enough effect in the signal ratio in the repeat runs, not every such curve was filed as active; the % refers to the signal ratio)
Sequence of Bile acid receptor (Homo sapiens) (Q96RI1 whole entry, looked up): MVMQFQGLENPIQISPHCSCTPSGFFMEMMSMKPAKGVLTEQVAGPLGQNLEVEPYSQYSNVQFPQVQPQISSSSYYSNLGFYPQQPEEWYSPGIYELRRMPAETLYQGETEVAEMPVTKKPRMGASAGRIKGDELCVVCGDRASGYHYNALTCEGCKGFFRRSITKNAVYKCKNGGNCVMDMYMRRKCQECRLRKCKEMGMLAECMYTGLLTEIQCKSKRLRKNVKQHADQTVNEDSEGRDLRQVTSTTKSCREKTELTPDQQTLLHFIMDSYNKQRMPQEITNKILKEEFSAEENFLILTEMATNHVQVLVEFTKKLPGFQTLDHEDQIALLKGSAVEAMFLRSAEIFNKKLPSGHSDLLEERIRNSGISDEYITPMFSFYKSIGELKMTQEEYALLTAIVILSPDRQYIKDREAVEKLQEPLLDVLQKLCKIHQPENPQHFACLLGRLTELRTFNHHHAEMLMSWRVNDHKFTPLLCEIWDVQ
How it was run: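 FXR-UAS-bla HEK 293T cells carrying a UAS-driven beta-lactamase reporter were plated for 5 h at 37C/5% CO2, then exposed to DMSO-dissolved Tox21 10K compounds for 16 h at 37C. A LiveBLAzer B/G FRET substrate was loaded for 2 h at room temperature before fluorescence reading.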

[20] = biological target: Bile acid receptor (Homo sapiens) (UniProt Q96RI1); test: qHTS assay to identify small molecule antagonists of the farnesoid-X-receptor (FXR) signaling pathway (AID 743217; active means well fitted inhibition curve with a large enough effect in the signal ratio in the repeat runs, not every such curve was filed as active; the % refers to the signal ratio)
How it was run: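 FRET fluorescence after 2 h room-temperature LiveBLAzer loading gives the readout. Prior step: FXR-bla HEK 293T cells, seeded and incubated 5 h, received test compounds plus 50 uM final CDCA for 16 h at 37 °C.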

Measured: Potency

CCC(=O)Nc1cccc(N)c1
not listed: [18] | [19] | [20]
inactive: all other assays above

CCO[Si](CCCN=C=O)(OCC)OCC
not listed: [1] | [7] | [19] | [20]
inactive: all other assays above

OCC(CO)(CO)COCC(CO)(CO)CO
not listed: [1] | [2] | [4] | [20]
inactive: all other assays above

CCCCCCCCCCCCI
not listed: [1] | [2] | [4]
inactive: all other assays above

O=C(O)CCNC(=O)c1ccc(N=Nc2ccc(O)c(C(=O)O)c2)cc1
not listed: [7] | [8] | [18]
inactive: all other assays above

CCCCCCOC(=O)c1ccccc1O
not listed: [1] | [2] | [5] | [6]
inactive: all other assays above

C1C2OC2C2C1C1CC2C2OC12 (stereo not given)
not listed: [1] | [2] | [4] | [7] | [8] | [19] | [20]
inactive: all other assays above

CCn1c(=O)c2c(nc(/C=C/c3ccc(OC)c(OC)c3)n2C)n(CC)c1=O
not listed: [4] | [18]
inactive: all other assays above
